Experiments:
Test in all cases: DAPPL (digital affinity profiling via proximity ligation, sequencing); 10 mM Tris-HCl pH 7.5, 50 mM NaCl, 1 mM DTT, 4% glycerol, room temperature, 30 min; GST-TFs on glutathione beads, 16-mer random dsDNA library, 0.1% formaldehyde crosslink after washing; high values mean tight binding
FLI1 = target: T1, FLI1 (Homo sapiens, UniProt Q01543 1-452); details: protein: recombinant; tags: N-terminal GST; dsDNA, one strand shown
T1 sequence: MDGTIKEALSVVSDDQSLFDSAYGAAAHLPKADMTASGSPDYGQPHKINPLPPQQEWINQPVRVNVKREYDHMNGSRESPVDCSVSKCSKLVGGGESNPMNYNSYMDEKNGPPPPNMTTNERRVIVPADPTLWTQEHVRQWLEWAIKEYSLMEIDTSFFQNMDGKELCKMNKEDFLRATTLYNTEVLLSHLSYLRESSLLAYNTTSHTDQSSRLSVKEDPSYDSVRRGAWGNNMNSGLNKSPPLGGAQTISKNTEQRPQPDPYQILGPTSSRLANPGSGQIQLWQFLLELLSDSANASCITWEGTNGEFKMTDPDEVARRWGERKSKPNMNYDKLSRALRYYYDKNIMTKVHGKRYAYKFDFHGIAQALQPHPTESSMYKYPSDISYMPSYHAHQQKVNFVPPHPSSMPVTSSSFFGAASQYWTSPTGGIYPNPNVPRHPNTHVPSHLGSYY
How it was run: (§1)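 Yeast served to express human transcription factors as GST fusions, which were then captured on glutathione beads and labelled with DNA barcodes. Pooled with a tag-only sample, they were incubated with 200 nmole of a 16-mer random double-stranded DNA library for 30 min at room temperature in Tris/NaCl/DTT/glycerol buffer, washed, crosslinked with 0.1% formaldehyde, ligated by proximity, amplified by PCR and sequenced. Dividing each hexamer's read frequency for a factor by its frequency for the tag-only sample gives the binding signal.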

ELK1 = target: T2, ELK1 (Homo sapiens, UniProt P19419 1-428); details: protein: recombinant; tags: N-terminal GST; dsDNA, one strand shown
T2 sequence: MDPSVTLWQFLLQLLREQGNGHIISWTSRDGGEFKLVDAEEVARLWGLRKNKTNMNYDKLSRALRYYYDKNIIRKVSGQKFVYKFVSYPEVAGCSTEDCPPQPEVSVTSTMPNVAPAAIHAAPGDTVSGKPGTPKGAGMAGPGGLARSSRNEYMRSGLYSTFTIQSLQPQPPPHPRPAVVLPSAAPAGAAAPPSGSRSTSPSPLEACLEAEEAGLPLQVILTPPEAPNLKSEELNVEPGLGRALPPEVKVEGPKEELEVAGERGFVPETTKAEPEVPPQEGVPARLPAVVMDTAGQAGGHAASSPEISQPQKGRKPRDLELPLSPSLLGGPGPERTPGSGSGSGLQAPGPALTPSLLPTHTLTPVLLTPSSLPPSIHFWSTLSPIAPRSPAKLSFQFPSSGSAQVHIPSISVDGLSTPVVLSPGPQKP
How it was run: as §1

GABPA = target: T3, GABPA (Homo sapiens, UniProt Q06546 1-454); details: protein: recombinant; tags: N-terminal GST; dsDNA, one strand shown
T3 sequence: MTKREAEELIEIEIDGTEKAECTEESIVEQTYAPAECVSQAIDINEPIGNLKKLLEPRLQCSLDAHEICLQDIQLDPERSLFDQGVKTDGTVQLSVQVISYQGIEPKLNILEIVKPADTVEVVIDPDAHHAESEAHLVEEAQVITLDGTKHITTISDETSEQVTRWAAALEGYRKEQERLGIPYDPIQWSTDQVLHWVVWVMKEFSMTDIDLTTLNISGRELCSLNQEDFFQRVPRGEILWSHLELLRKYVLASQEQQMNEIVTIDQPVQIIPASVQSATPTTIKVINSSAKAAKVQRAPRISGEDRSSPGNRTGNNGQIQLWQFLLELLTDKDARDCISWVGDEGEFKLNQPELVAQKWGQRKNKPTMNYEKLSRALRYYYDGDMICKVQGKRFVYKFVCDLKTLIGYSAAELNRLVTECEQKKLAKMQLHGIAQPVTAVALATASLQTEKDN
How it was run: as §1

ERG = target: T4, ERG (Homo sapiens, UniProt P11308 1-479); details: protein: recombinant; tags: N-terminal GST; dsDNA, one strand shown
T4 sequence: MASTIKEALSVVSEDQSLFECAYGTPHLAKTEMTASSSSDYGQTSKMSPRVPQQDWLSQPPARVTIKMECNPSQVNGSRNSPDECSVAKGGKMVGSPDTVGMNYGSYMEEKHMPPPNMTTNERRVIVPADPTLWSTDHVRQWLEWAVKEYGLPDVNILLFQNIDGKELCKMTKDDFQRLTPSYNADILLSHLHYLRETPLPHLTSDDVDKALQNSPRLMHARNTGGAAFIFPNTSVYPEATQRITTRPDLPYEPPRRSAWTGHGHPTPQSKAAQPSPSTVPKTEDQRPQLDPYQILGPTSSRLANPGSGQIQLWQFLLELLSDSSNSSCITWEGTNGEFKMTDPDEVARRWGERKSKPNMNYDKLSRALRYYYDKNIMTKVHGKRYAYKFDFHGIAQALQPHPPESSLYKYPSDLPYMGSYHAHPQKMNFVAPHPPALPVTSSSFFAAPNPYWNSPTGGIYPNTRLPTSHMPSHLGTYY
How it was run: as §1

ELF1 = ELF1 (Homo sapiens, UniProt P32519 1-619); details: protein: recombinant; tags: N-terminal GST; dsDNA, one strand shown
Sequence of ELF1 (P32519 whole entry): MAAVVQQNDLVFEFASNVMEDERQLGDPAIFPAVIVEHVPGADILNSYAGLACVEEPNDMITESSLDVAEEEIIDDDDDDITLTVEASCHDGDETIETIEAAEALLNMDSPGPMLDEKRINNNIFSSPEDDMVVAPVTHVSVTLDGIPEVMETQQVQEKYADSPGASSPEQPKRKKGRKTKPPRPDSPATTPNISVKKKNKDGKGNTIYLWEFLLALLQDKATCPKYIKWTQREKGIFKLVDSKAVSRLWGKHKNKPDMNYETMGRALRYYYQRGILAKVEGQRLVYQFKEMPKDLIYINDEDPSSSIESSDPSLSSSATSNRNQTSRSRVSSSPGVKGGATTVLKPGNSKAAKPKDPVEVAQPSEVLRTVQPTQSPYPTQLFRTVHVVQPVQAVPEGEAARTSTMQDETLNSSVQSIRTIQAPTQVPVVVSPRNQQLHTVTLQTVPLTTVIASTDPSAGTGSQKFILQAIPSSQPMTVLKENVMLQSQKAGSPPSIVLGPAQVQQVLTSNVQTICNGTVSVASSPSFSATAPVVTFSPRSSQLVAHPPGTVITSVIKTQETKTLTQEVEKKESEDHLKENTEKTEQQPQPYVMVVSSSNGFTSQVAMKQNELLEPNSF
How it was run: as §1

SPI1 = SPI1 (Homo sapiens, UniProt P17947 1-270); details: protein: recombinant; tags: N-terminal GST; dsDNA, one strand shown
How it was run: as §1

SPIB = SPIB (Homo sapiens, UniProt Q01892 1-262); details: protein: recombinant; tags: N-terminal GST; dsDNA, one strand shown
Sequence of SPIB (Q01892 whole entry): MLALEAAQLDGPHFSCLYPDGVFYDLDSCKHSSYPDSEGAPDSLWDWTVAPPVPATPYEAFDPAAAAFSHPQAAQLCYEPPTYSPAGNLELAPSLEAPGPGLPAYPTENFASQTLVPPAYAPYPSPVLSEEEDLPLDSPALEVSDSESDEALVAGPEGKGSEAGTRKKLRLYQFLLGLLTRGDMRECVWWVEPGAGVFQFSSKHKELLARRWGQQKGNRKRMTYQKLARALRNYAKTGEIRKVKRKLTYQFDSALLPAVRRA
How it was run: as §1

ELK3 = target: T5, ELK3 (Homo sapiens, UniProt P41970 1-407); details: protein: recombinant; tags: N-terminal GST; dsDNA, one strand shown
T5 sequence: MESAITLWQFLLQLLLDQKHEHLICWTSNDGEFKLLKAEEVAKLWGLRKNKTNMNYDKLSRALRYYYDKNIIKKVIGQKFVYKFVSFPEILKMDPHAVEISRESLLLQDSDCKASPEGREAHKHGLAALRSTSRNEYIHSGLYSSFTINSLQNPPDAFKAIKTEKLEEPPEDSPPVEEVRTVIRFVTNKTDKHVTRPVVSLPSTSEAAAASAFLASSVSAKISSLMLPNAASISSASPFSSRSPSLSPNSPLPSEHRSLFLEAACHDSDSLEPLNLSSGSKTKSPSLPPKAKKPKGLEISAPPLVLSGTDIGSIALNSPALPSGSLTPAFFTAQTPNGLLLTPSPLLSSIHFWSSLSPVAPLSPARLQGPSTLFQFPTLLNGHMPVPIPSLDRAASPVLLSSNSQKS
How it was run: as §1

FEV = target: T6, FEV (Homo sapiens, UniProt Q99581 1-238); details: protein: recombinant; tags: N-terminal GST; dsDNA, one strand shown
T6 sequence: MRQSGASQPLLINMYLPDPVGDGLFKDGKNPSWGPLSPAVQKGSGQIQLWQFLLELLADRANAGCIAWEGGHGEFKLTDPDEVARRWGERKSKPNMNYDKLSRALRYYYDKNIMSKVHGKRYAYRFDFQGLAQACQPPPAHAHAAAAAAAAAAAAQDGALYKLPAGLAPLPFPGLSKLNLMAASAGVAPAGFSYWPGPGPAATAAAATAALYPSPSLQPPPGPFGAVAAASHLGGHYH
How it was run: as §1

ETV5 = ETV5 (Homo sapiens, UniProt P41161 1-510); details: protein: recombinant; tags: N-terminal GST; dsDNA, one strand shown
Sequence of ETV5 (P41161 whole entry): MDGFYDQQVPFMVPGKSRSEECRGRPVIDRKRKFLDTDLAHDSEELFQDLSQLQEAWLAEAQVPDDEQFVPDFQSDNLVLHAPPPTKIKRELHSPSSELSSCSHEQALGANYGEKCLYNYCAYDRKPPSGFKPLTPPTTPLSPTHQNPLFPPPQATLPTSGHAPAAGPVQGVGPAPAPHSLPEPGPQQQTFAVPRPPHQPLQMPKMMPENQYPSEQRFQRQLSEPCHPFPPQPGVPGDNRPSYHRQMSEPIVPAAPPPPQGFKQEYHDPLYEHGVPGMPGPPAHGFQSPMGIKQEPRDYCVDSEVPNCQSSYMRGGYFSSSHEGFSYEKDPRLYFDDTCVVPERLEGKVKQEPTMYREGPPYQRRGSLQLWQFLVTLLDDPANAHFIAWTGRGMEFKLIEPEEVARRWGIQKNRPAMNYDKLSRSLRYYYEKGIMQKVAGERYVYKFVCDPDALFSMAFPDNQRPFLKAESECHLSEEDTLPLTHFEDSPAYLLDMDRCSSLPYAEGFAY
How it was run: as §1

HSF1 = HSF1 (Homo sapiens, UniProt Q00613 1-529); details: protein: recombinant; tags: N-terminal GST; chain copies: 3; dsDNA, one strand shown
Sequence of HSF1 (Q00613 whole entry): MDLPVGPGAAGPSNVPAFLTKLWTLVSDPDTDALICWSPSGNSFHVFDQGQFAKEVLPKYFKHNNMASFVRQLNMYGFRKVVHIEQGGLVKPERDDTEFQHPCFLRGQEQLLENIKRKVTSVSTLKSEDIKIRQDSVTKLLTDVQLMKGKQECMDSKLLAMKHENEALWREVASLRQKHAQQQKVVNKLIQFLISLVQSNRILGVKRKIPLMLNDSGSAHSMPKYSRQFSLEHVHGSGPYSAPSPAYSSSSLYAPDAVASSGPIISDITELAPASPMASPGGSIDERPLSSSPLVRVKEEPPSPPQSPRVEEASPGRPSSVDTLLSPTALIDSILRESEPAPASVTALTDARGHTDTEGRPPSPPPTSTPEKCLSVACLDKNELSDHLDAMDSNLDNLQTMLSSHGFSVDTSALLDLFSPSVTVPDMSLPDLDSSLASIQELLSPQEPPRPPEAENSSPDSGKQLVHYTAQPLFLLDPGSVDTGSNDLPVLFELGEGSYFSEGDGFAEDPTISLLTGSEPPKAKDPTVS
How it was run: as §1

SPIC = target: T7, SPIC (Homo sapiens, UniProt Q8N5J4 1-248); details: protein: recombinant; tags: N-terminal GST; dsDNA, one strand shown
T7 sequence: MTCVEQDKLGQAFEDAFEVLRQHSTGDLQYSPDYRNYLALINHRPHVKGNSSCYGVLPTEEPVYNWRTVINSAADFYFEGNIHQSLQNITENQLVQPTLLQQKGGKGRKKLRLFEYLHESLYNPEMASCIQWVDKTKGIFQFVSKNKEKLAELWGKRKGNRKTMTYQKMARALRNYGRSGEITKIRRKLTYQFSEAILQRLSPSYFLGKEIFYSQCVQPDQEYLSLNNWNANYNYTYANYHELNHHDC
How it was run: as §1

ELF4 = ELF4 (Homo sapiens, UniProt Q99607 1-663); details: protein: recombinant; tags: N-terminal GST; dsDNA, one strand shown
Sequence of ELF4 (Q99607 whole entry): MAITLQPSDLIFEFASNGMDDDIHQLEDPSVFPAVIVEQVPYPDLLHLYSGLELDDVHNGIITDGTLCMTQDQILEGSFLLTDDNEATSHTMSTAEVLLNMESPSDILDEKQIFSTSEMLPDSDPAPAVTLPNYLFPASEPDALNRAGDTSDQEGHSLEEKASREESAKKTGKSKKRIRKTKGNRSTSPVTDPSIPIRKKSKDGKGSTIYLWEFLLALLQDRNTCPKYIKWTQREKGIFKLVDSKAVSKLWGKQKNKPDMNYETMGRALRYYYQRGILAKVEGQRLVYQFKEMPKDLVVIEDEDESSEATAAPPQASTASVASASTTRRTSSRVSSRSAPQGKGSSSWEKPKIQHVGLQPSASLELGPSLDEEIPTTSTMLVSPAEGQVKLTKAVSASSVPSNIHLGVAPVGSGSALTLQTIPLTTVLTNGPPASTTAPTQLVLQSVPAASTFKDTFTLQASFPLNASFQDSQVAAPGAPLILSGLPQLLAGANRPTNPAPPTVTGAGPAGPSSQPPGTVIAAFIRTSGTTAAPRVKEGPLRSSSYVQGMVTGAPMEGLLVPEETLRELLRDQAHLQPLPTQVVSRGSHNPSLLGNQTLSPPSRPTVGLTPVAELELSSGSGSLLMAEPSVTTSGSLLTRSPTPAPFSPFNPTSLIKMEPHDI
How it was run: as §1

ELK4 = target: T8, ELK4 (Homo sapiens, UniProt P28324-2 1-405); details: protein: recombinant; tags: N-terminal GST; dsDNA, one strand shown
T8 sequence: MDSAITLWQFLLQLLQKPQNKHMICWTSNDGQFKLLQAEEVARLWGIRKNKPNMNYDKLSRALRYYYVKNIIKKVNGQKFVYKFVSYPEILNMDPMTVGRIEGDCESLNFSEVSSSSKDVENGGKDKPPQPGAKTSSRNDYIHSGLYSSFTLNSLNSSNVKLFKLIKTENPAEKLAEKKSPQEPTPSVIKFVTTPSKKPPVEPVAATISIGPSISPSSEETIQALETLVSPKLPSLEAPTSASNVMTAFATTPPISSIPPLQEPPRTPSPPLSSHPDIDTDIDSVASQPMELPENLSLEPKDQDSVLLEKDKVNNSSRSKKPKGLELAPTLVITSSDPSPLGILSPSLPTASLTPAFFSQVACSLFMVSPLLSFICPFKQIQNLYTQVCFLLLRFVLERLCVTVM
How it was run: as §1

ELF3 = target: T9, ELF3 (Homo sapiens, UniProt P78545 1-371); details: protein: recombinant; tags: N-terminal GST; dsDNA, one strand shown
T9 sequence: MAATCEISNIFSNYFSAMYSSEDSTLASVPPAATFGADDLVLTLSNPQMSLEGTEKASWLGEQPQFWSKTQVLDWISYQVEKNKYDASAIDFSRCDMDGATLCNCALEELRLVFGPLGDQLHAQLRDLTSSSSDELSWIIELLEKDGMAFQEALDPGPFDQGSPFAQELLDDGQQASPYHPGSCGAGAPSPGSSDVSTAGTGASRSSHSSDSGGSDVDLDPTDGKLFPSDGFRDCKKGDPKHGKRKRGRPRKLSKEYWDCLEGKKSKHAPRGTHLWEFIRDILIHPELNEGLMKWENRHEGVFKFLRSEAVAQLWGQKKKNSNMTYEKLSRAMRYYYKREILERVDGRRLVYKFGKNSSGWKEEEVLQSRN
How it was run: as §1

CRX = CRX (Homo sapiens, UniProt O43186 1-299); details: protein: recombinant; tags: N-terminal GST; dsDNA, one strand shown
Sequence of CRX (O43186 whole entry): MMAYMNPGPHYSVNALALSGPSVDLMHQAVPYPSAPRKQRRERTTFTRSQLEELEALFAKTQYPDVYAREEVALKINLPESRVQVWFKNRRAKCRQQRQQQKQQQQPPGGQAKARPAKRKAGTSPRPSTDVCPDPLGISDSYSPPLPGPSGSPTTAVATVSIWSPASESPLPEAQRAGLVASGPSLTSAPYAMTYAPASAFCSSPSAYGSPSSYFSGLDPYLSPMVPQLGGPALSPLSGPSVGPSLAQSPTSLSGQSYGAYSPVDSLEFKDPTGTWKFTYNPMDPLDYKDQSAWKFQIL
How it was run: as §1

ETV1 = ETV1 (Homo sapiens, UniProt P50549 1-477); details: protein: recombinant; tags: N-terminal GST; dsDNA, one strand shown
Sequence of ETV1 (P50549 whole entry): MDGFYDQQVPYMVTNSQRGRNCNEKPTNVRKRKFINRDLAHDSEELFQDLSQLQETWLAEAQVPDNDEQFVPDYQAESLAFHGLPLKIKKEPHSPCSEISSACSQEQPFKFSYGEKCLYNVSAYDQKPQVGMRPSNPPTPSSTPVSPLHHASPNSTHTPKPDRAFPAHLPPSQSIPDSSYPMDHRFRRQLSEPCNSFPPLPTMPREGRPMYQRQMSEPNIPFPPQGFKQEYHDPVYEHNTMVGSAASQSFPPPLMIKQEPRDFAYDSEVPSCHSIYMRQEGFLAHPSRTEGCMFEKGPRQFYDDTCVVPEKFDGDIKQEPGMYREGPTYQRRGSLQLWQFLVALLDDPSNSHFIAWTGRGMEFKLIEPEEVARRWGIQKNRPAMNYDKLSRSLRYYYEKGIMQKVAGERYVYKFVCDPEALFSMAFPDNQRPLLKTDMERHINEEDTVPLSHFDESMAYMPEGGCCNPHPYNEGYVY
How it was run: as §1

Which binding signal (FLI1) does the source give for TGGTTA here?
The binding signal was 1.17 fold enrichment (6-mer frequency, TF over GST control).

What about the binding signal (ELK1) of the same sequence?
Its binding signal is 1.08 fold enrichment (6-mer frequency, TF over GST control).

What about the binding signal (GABPA) of the same sequence?
The binding signal was 1.09 fold enrichment (6-mer frequency, TF over GST control).

What about the binding signal (ERG) of the same sequence?
The binding signal was 1.13 fold enrichment (6-mer frequency, TF over GST control).

And the binding signal (ELF1)?
Its binding signal is 1.1 fold enrichment (6-mer frequency, TF over GST control).

What about the binding signal (SPI1) of the same sequence?
Its binding signal is 1.15 fold enrichment (6-mer frequency, TF over GST control).

What about the binding signal (SPIB) of the same sequence?
The binding signal was 1.12 fold enrichment (6-mer frequency, TF over GST control).

And the binding signal (ELK3)?
The binding signal was 1.13 fold enrichment (6-mer frequency, TF over GST control).

And the binding signal (FEV)?
The binding signal was 1.05 fold enrichment (6-mer frequency, TF over GST control).

What about the binding signal (ETV5) of the same sequence?
The binding signal was 1.03 fold enrichment (6-mer frequency, TF over GST control).

And the binding signal (HSF1)?
Its binding signal is 1.03 fold enrichment (6-mer frequency, TF over GST control).

What about the binding signal (SPIC) of the same sequence?
Its binding signal is 1.25 fold enrichment (6-mer frequency, TF over GST control).

What about the binding signal (ELF4) of the same sequence?
Its binding signal is 1.02 fold enrichment (6-mer frequency, TF over GST control).

What about the binding signal (ELK4) of the same sequence?
The binding signal was 1.06 fold enrichment (6-mer frequency, TF over GST control).

What about the binding signal (ELF3) of the same sequence?
Its binding signal is 1.16 fold enrichment (6-mer frequency, TF over GST control).

And the binding signal (CRX)?
Its binding signal is 1.15 fold enrichment (6-mer frequency, TF over GST control).

And the binding signal (ETV1)?
Its binding signal is 1.01 fold enrichment (6-mer frequency, TF over GST control).
